The sample as a whole holds a higher share of hits than the screen did.
FBPA Giardia inh – inhibitors of Giardia lamblia fructose-1,6-bisphosphate aldolase. A8B2U2. purified Giardia FBPA. Potency, µM (series often up to 59.6 µM), hits mostly inhibitors. hit rate 0.71% among 290,000. AID 2451; also: nearly all actives have a fitted effect of over 55% in size
Target sequence (A8B2U2 whole entry, looked up): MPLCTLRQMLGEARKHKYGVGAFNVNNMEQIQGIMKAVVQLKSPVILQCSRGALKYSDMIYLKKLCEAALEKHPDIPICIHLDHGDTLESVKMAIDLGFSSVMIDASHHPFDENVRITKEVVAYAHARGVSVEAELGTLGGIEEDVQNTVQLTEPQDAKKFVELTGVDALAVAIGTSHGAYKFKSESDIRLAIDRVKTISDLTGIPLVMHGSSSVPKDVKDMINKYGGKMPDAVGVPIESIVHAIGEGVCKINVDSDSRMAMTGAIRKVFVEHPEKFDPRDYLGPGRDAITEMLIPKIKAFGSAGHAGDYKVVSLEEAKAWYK
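40 nM FBPA preincubated 10 min at RT with compound (up to 57.5 uM final), then substrate plus GAPDH/TPI/NAD/arsenate coupling and diaphorase/resazurin added. Fluorescence read after 20 min at RT, 525/598 nm.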
Cycloheximide cs – affects cycloheximide protein synthesis inhibition readout, counter-screen. cell reporter, cycloheximide protein synthesis inhibition counterscreen. max response, %. hit rate 12% among 300,000; in the data active = max response mostly above about 13%, no sharp cut-off; inactive = mostly below about 14%; also: read at 38.3 µM for the half of the compounds with a filed dose
Tb PYK inh – inhibitors of Trypanosoma brucei pyruvate kinase; TbPYK enzyme, Kinase-Glo Plus ATP luminescence, 45 min; Potency, µM (titrated, usually from 76.8 µM), actives largely listed as inhibitors; hit rate 0.12% among 410,000; also: nearly all actives have a fitted effect of over 50% in size
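Quantitative HTS: titrated library compounds versus trypanosomal pyruvate kinase in TEA buffer (pH 7.2) containing KCl, MgCl2, BSA and Tween-20. Reactions were initiated with ADP, 130 uM final. Kinase-Glo Plus luminescence was read after 45 min at RT.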
LmPK inhibitor – inhibitors of Leishmania mexicana pyruvate kinase; purified LmPK, Kinase-Glo ATP luminescence, 1 h; Potency, µM (series often up to 57.5 µM), actives largely listed as inhibitors; hit rate 0.37% among 290,000; AID 1721
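Kinase-Glo luminescence read after 1 h RT reaction of 0.1 nM LmPK with 0.5 mM PEP and 0.1 mM ADP. Activity scaled between uninhibited and enzyme-free controls.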
Sm TGR block – blocks Schistosoma mansoni thioredoxin glutathione reductase; Q962Y6; purified TGR, DTNB reduction, TNB absorbance 405 nm; Potency, µM (doses to about 114 µM), usual class: inhibitors; hit rate 3% among 360,000; also: nearly all actives have a fitted effect of over 60% in size
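Kinetic colorimetric format: TGR-catalysed, NADPH-driven DTNB reduction monitored via TNB absorbance. Enzyme dispensed at 20 nM; compound exposure 15 min at room temperature before reaction start.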
Shiga toxin inh – blocks Shiga toxin action in Vero cells. Vero cells, Shiga toxin protein synthesis inhibition reporter. inhibition, % at 38.7 µM. hit rate 9.2% among 290,000. AID 2315; in the data active = inhibition mostly above about 28%, no sharp cut-off; inactive = mostly below about 43%
Numbers stand for hits; . = inactive; ? = inconclusive; / = not tested or not shown; + = active, no number; [ ] = remark or other dose. Unless noted, calls follow the shape of the dose curve; as a rule, active = well fitted curve in the direction sought with a large enough effect; inconclusive = small, poorly fitted or top-dose-only effect, or another doubt; inactive = no such curve, though single readings can be large; an effect the other way counts as inactive or inconclusive.

SMILES	FBPA Giardia inh	Cycloheximide cs	Tb PYK inh	LmPK inhibitor	Sm TGR block	Shiga toxin inh
COc1ccc(C2=Nn3c(nnc3-c3ccc(OC)cc3OC)SC2)cc1	.	.	/	/	/	.
O=C1CN(S(=O)(=O)c2cccc(Br)c2)CCN1	/	/	.	/	/	/
O=C(CCS(=O)(=O)c1ccccc1)Nc1ccc(-c2nc3ccccc3s2)c(O)c1	.	44	.	.	.	48
COC(=O)c1ccc(Cn2cnc3ccccc3c2=O)cc1	.	.	.	.	.	.
O=C(O)COc1ccc(/C=C/c2nc(-c3ccccc3O)n[nH]2)cc1	.	.	.	.	.	/
Clc1ccc2[nH]c3c(NCCCN4CCOCC4)ncnc3c2c1	.	.	.	.	.	.
CC(C)c1ccc(Nc2cc(C(=O)NCCc3ccccc3)c3ccccc3n2)cc1	/	/	.	/	.	/
O=C(O)c1ccc2c(c1)ncn2C1CCCCCC1	.	.	.	.	.	.
Cc1csc2nc(-c3ccc(NS(=O)(=O)c4cc(F)ccc4F)cc3)cn12	/	/	.	/	.	/
Cc1ccc(NC(=O)c2ccc(CSc3nnnn3C)cc2)cc1	.	37	.	.	.	141
CCCNC(=O)C1CCC(CNS(=O)(=O)c2ccc3c(c2)N(C(C)=O)CCO3)CC1 (stereo not drawn)	.	.	.	.	.	.
CSc1ncc(Cl)c(C(=O)Nc2c(C(=O)c3ccc(C)c(F)c3)oc3ccccc23)n1	/	/	.	/	.	/
COc1cccc([C@@H]2Oc3ccc(OC)cc3/C(=N/O[C@@H](C)c3cn([C@H]4COC[C@H]4O)nn3)[C@@H]2O)c1	.[12.9 µM]	/	/	/	/	/
COc1cc(C(=O)NCC(c2ccco2)S(=O)(=O)c2cccs2)cc(OC)c1OC (stereo not drawn)	/	/	.	/	8.91µM	/
Cc1cccc(Cc2nnc(CCC(=O)NCc3ccncc3C)o2)c1	.	31.3	.	.	.	.
COc1cc2c(cc1NC(=O)C(C)OC(=O)C1CC(=O)N(Cc3ccco3)C1)oc1ccccc12 (stereo not drawn)	.	38	.	.	.	.
Cc1cccc(C(C)C)c1NC(=O)C1CCCN1S(=O)(=O)c1cccc2nsnc12 (stereo not drawn)	/	/	.	/	.	/
CCOC(=O)c1oc2nc3c(cc2c1N)COC(C)(C)C3	.	20.1	.	.	.	81.9
CCC(=O)Nc1ccc2c(c1)C(=O)c1ccccc1C2=O	.	36	.	.	.	76
CCC(C)n1c(/C=C/c2ccccc2)nc2ccccc21 (stereo not drawn)	.	24.9	.	.	.	.
Cc1ccc(S(=O)(=O)NCC(=O)N(CCc2ccccc2)CC(=O)NCc2ccco2)cc1	.	.	.	.	35.5µM	.
COc1cc(/C=N/Nc2nn3cnnc3c3ccccc23)ccc1O	?	.	.	7.9µM	.	.
CCCCOc1ccc(C(O)(CCC)CCN2CCOCC2)cc1 (stereo not drawn)	.	.	.	.	40µM	.
COc1cc(CNc2ncn[nH]2)ccc1OCc1cccc(C)c1	.	48	.	.	.	70
CC1(C)O[C@H]2C[C@@H]3[C@H]4CCC5=CC(=O)C=C[C@]5(C)[C@@]4(F)[C@@H](O)C[C@]3(C)[C@]2(C(=O)CO)O1	.	.	.	/	/	.
SMILES	FBPA Giardia inh	Cycloheximide cs	Tb PYK inh	LmPK inhibitor	Sm TGR block	Shiga toxin inh
O=C(NNC(=O)c1ccccc1O)c1cccc(Br)c1	.	25	.	.	.	51
O=C(C1CCN(S(=O)(=O)c2ccc(F)cc2)CC1)N1CCCC(C(F)(F)F)C1 (stereo not drawn)	/	/	.	/	.	/
CC(C)(C)Nc1nc(C#N)nc(Nc2ccccc2)n1	.	/	/	/	/	/
O=[N+]([O-])c1ccccc1-c1ccc(C(=S)N2CCCCC2)o1	?	58.3	.	.	.	62.5
CCCCONc1ncnc2nonc12	.	.	.	.	.	.
NC(=O)c1ccc(C(F)(F)F)n(Cc2ccc(Cl)cc2)c1=O	.	24.7	.	.	.	.
COc1ccccc1-n1c(-c2ccc(NS(C)(=O)=O)cc2)n[nH]c1=S	.	.	?	7.9µM	.	.
NNC(=O)Cn1nnc(-c2ccc(C(F)(F)F)cc2)n1	.	.	.	.	.	.
Cc1ccc(OCCSc2nc3ccccc3n2CC(=O)N2CCOCC2)cc1	/	/	.	/	.	/
ClCc1ncc(-c2ccc(Cl)cc2)o1	.	.	.	.	25µM	.
CN(CC1CCN(CCc2cccc(C(F)(F)F)c2)CC1)C(=O)c1ccc(F)cc1F	.	.	.	.	39.8µM	.
CCOc1ccc2nc(SCC(=O)NC3CC3)sc2c1	.	15	.	.	.	.
CC(=O)Nc1cccc(-c2csc(C(O)c3ccc(F)cc3)n2)c1 (stereo not drawn)	/	/	.	/	/	/
CC1=NN(Cc2ccccc2)C(=O)C1C(c1ccc(Cl)cc1)C(C#N)C#N (stereo not drawn)	.	.	.	.	14µM	.
CCOc1ccc2nc(SCC(=O)NCC3CCCO3)sc2c1 (stereo not drawn)	/	/	.	/	/	/
O=C(NC1CCCC1)c1cc(-c2cccs2)on1	.	57	.	.	.	182
